# Assay results from the supplement of paper PMC11219838.
# Unmarked numbers belong to inactive results.
# System: Caenorhabditis elegans L1 (N2)
# Experiment: survival and reproduction score of C. elegans L1 (0: 0-10 living worms, 1: 11-20, 2: 21-50, 3: >50, 4: overgrown) (score 0-4); higher = more worms, less nematicidal, active = 1 or less; extreme values may be limits of the assay
# Conditions: 60 µM; 6 days; temperature: 20 °C
# In short: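 Synchronized C. elegans N2 L1s (about 20 per well) were grown in 96-well plates in liquid NGM with E. coli HB101 and compound at 60 µM final (0.6% v/v DMSO), shaken sealed at 200 rpm and 20 °C for 6 days. The ordinal score for survival and reproduction counted living worms per well under a dissection microscope. The scale ran 0 (0–10 worms) to 4 (overgrown, starved), averaged over two biological replicates.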
row,Compound,survival and reproduction score
1,Clc1ccc(OCc2nc(-c3cccs3)no2)cc1,2.5
2,N#Cc1ccc(OCc2nc(-c3cccs3)no2)cc1,4
3,CC(Oc1ccccc1)c1nc(-c2ccccn2)no1 (stereo not drawn),4
4,CCOc1ccccc1-c1nnc(SCC(=O)N2CCC(C)CC2)o1,4
5,Ic1ccc(CSc2nnc(-c3ccco3)o2)cc1,3.5
6,CC(C)(C)c1ccc(-c2nnc(SCC(=O)c3ccc(F)cc3)o2)cc1,4
7,COc1cccc(-c2noc(CSc3ccccc3)n2)c1,4
8,O=C(CSc1nnc(-c2cccc(F)c2)o1)Nc1ccccc1C(=O)c1ccccc1,4
9,Cc1cccc(-c2noc(COc3ccc(Br)cc3)n2)c1,4
10,Cc1ccc(Cl)cc1NC(=O)CSc1nnc(-c2ccncc2)o1,4
11,COc1ccc(Cl)cc1-c1noc(-c2ccc(Cl)cc2)n1,4
12,CC(=O)Nc1c(C)ccc(CNC(=O)CSc2nnc(-c3ccc(C(C)(C)C)cc3)o2)c1C,4
13,Cc1ccc(SCc2nc(-c3cccc(C)c3)no2)cc1,4
14,COc1ccc(Br)cc1-c1noc(-c2ccncc2)n1,4
15,Cc1csc(NC(=O)CSc2nnc(-c3cccc(Cl)c3)o2)n1,4
16,COc1cccc(-c2nc(-c3ccc(C)cc3)no2)c1,0 (active)
17,Cc1c(C)n(C(=O)CSc2nnc(-c3ccccc3)o2)c2ccccc12,4
18,N#Cc1ccc(CSc2nnc(-c3ccco3)o2)cc1,1.5
19,O=C(CSc1nnc(-c2cccnc2)o1)c1ccc2ccccc2c1,4

row,Compound,survival and reproduction score
1,c1coc(-c2nc(-c3cccs3)no2)c1,0 (active)
2,O=C(CSc1nnc(-c2cccc3ccccc23)o1)c1ccc(F)cc1,4
3,Cc1ccccc1-c1nc(-c2ccc(Cl)cc2)no1,0 (active)
4,COc1ccc(-c2nnc(SCc3ccc(C#N)cc3)o2)cc1,4
5,COc1ccc(-c2noc(COc3ccc(C)cc3C)n2)cc1,4
6,O=C(CSc1nnc(-c2cc3ccccc3o2)o1)NC1CC1,4
7,O=C(CSc1nnc(-c2cccc(Br)c2)o1)c1ccc2c(c1)CCCC2,4
8,CC1CC(C)CN(C(=O)CSc2nnc(-c3cccc(Cl)c3)o2)C1 (stereo not drawn),4
9,COc1ccc(-c2noc(-c3ccccc3C(=O)Nc3ccc(NC(C)=O)cc3)n2)cc1,4
10,Cc1cc(C)c(NC(=O)CSc2nnc(-c3ccc(Br)cc3)o2)c(C)c1,4
11,COc1cccc(NC(=O)c2ccccc2-c2nc(-c3ccccc3Cl)no2)c1,4
12,Clc1cccc(-c2nc(-c3cccnc3)no2)c1,2
13,Cc1ccc(CSc2nnc(-c3ccco3)o2)cc1,0 (active)
14,Cc1ccc(OCc2nc(-c3ccc(Cl)cc3)no2)c(C)c1,4
15,CCOc1ccccc1-c1nnc(SCc2ccccc2)o1,4
16,Clc1ccc(-c2noc(-c3ccccc3Br)n2)cc1,3
17,Ic1cccc(-c2nc(-c3cccnc3)no2)c1,4
18,N#Cc1ccc(CSc2nnc(-c3ccccc3)o2)cc1,4
19,CCOc1ccccc1-c1nc(-c2ccc(Cl)cc2)no1,4
